Reference: PubChem BioAssay (Tox21)
Results filed as inconclusive are left out. Activity calls are given as the source filed them. Unless noted, calls follow the shape of the dose curve; as a rule, active = well fitted curve in the direction sought with a large enough effect in the repeat runs; inconclusive = weak or mixed curves; inactive = flat fitted curve, though single readings scatter.

Key:
[1] = qHTS assay to test for compound auto fluorescence at 535 nm (green) in HEK293 cells (AID 720680)
[2] = qHTS assay to test for compound auto fluorescence at 460 nm (blue) in HEK293 cell free culture (AID 720681); also: potency is read from the fitted curve at half-maximal effect
Method in brief: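 Compounds were added to cell-free DMEM with 10% FBS and fluorescence read directly. The blue channel used 405 nm excitation and 460 nm emission, with triamterene as the reference fluorophore.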

[3] = qHTS assay to test for compound auto fluorescence at 535 nm (green) in HEK293 cell free culture (AID 720682)
Method in brief: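 Read-out: 485/535 nm fluorescence intensity, calibrated against fluorescein. Medium only (DMEM + 10% FBS, no cells); test compound or DMSO vehicle added by pintool before plate reading.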

[4] = qHTS assay to test for compound auto fluorescence at 590 nm (red) in HEK293 cell free culture (AID 720683)
Method in brief: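 Cell-free wells of DMEM with 10% FBS received compound, and intrinsic fluorescence was read at excitation/emission 540/590 nm. Values expressed as equivalence to Rose Bengal sodium.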

[5] = qHTS assay to test for compound auto fluorescence at 590 nm (red) in HepG2 cell free culture (AID 720684)
Method in brief: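 Compound was pinned into wells holding MEM with 10% FBS and no cells, and red fluorescence was read at Ex/Em 540/590 nm. Signal is expressed as auto fluorescence equivalency relative to Rose Bengal sodium.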

[6] = qHTS assay to test for compound auto fluorescence at 460 nm (blue) in HepG2 cell free culture (AID 720685); also: potency is read from the fitted curve at half-maximal effect
Method in brief: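 Compound (23 nL) or DMSO pinned into cell-free MEM with 10% FBS; blue fluorescence read at 405/460 nm excitation/emission, expressed as auto-fluorescence equivalency to triamterene.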

[7] = qHTS assay to test for compound auto fluorescence at 535 nm (green) in HepG2 cell free culture (AID 720686)
[8] = qHTS assay to test for compound auto fluorescence at 460 nm (blue) in HepG2 cells (AID 720687); also: potency is read from the fitted curve at half-maximal effect
Method in brief: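 HepG2 cells in MEM with 10% FBS, attached overnight at 37 C, were exposed to compound or DMSO for 1 hr at 37 C, 5% CO2. Blue fluorescence was read at 405/460 nm, with triamterene as reference fluorophore.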

[9] = biological target: Glucocorticoid receptor (Homo sapiens) (UniProt P04150); assay: qHTS assay to identify small molecule agonists of the glucocorticoid receptor (GR) signaling pathway (AID 720691; active = well fitted activation curve with a large enough effect in the signal ratio in the repeat runs, not every such curve was filed as active; the % refers to the signal ratio; also: potency is read from the fitted curve at half-maximal effect); conditions: GR-bla HeLa, beta-lactamase reporter ratio, 18 h; activation: at 62.4 µM (top of the series)
Method in brief: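 Agonist mode in a HeLa line carrying a GRE-controlled beta-lactamase reporter. Compounds act for 18 h at 37 C before a 2 h room-temperature FRET substrate step and fluorescence reading.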

[10] = biological target: Glucocorticoid receptor (Homo sapiens) (UniProt P04150); assay: qHTS assay to identify small molecule antagonists of the glucocorticoid receptor (GR) signaling pathway (AID 720692; active = well fitted inhibition curve with a large enough effect in the signal ratio in the repeat runs, not every such curve was filed as active; the % refers to the signal ratio; also: potency is read from the fitted curve at half-maximal effect)
Method in brief: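 Cells plated, rested 4 h at 37 C/5% CO2; compounds in DMSO pin-transferred; dexamethasone added to 5 nM final; 18 h at 37 C; B/G FRET substrate added, 2 h room temperature; fluorescence measured.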
% is scaled to controls: 0 for no effect and ±100 for the full control effect; tags tell the direction and shape of the fitted curve or compound fluorescence and quenching.

Glucocorticoid receptor (Homo sapiens), sequence (P04150 whole entry, looked up): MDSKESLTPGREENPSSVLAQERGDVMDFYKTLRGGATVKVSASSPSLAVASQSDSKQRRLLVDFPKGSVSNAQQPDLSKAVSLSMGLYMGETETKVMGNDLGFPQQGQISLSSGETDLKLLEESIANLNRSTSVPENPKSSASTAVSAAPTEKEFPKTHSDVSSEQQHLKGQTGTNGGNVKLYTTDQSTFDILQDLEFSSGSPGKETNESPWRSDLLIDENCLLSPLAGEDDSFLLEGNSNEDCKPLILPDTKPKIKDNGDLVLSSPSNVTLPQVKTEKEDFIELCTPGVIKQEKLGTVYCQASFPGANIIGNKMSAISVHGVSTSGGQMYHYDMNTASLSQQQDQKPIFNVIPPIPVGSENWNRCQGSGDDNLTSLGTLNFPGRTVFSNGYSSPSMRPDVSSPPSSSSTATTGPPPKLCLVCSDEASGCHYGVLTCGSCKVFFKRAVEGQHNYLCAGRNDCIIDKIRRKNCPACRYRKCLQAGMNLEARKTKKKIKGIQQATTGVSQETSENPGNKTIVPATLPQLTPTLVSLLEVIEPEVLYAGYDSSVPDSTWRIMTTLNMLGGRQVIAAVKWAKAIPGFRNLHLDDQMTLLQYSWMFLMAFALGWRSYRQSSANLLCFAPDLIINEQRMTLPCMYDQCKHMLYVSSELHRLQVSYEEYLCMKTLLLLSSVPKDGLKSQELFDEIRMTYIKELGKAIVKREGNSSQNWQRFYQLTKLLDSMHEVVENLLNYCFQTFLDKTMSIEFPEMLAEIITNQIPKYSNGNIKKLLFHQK

CCCCN(CCCC)CCC(O)c1cc2c(Cl)cc(Cl)cc2c2cc(C(F)(F)F)ccc12 (stereo unspecified)
inactive: fluorescence, % of fluorescein [1] -0.0754% [at 18.6 µM] | fluorescence, % of fluorescent control [2] -0.0401% [at 18.6 µM] | activity change [3] -0.0209% [at 18.6 µM, stronger effect = higher value] | fluorescence, % of fluorescent control [4] 0.212% [at 18.6 µM] | fluorescence, % of Rose Bengal [5] 0.0098% [at 18.6 µM] | fluorescence, % of fluorescent control [6] -0.0142% [at 18.6 µM] | fluorescence, % of fluorescein control [7] -0.0465% [at 18.6 µM] | fluorescence, % of fluorescent control [8] 0.0481% [at 18.6 µM] | Potency [9]

CN(C)CCOC(c1ccccc1)c1ccccc1 (tested in a mixture with another compound)
inactive: Potency [1] | Potency [2] | Potency [3] | Potency [4] | Potency [5] | Potency [6] | Potency [7] | Potency [8] | Potency [9]

O=S(=O)(O)CCCN1CCOCC1
inactive: Potency [1] | Potency [2] | Potency [3] | Potency [4] | Potency [5] | Potency [6] | Potency [7] | Potency [9] | Potency [10]

S=C(SSSSSSC(=S)N1CCCCC1)N1CCCCC1
inactive: fluorescence, % of fluorescein [1] -0.141% [at 18.6 µM] | fluorescence, % of fluorescent control [2] -0.263% [at 18.6 µM] | activity change [3] -0.0539% [at 18.6 µM, stronger effect = higher value] | fluorescence, % of fluorescent control [4] 0.0303% [at 18.6 µM] | fluorescence, % of Rose Bengal [5] -0.0342% [at 18.6 µM] | fluorescence, % of fluorescent control [6] -0.225% [at 18.6 µM] | fluorescence, % of fluorescein control [7] -0.0879% [at 18.6 µM] | Potency [9]

Cc1c(C)n(Cc2ccccc2)c2ccc(C(=O)OCCN(C)C)cc12
inactive: Potency [1] | Potency [2] | Potency [3] | Potency [4] | Potency [5] | Potency [6] | Potency [7] | Potency [9]

O=C1Nc2ccc(Cl)cc2[C@@](C#CC2CC2)(C(F)(F)F)O1
inactive: Potency [1] | Potency [2] | Potency [3] | Potency [4] | Potency [5] | Potency [6] | Potency [7] | Potency [9]
active: Potency [10] 23.9 µM

C/C=C/C(=O)Oc1c(CCCCCC(C)C)cc([N+](=O)[O-])cc1[N+](=O)[O-]
active: Potency [10] 3.09 µM
inactive: Potency [1] | Potency [2] | Potency [3] | Potency [4] | Potency [5] | Potency [6] | Potency [7] | Potency [8]

CCCC(CC)CCCCCCCN (stereo unspecified)
inactive: Potency [1] | Potency [2] | Potency [3] | Potency [4] | Potency [5] | Potency [6] | Potency [7] | Potency [8] | Potency [9] | Potency [10]

C[C@]12CC[C@H]3C(=CCc4cc(O)ccc43)[C@@H]1CCC2=O
inactive: Potency [1] | Potency [2] | Potency [3] | Potency [4] | Potency [5] | Potency [6] | Potency [7] | Potency [8]
active: Potency [10] 11 µM

NC(=O)C(=O)N/N=C/c1ccc([N+](=O)[O-])o1
inactive: Potency [1] | Potency [2] | Potency [3] | Potency [4] | Potency [5] | Potency [6] | Potency [7] | Potency [9] | Potency [10]

CCOC(=O)[C@@](C)(N)Cc1ccc(O)c(O)c1
inactive: fluorescence, % of fluorescein [1] -0.0378% [at 18.6 µM] | fluorescence, % of fluorescent control [2] 0.186% [at 18.6 µM] | activity change [3] -0.0329% [at 18.6 µM, stronger effect = higher value] | fluorescence, % of fluorescent control [4] 0.256% [at 18.6 µM] | fluorescence, % of Rose Bengal [5] 0.0263% [at 18.6 µM] | fluorescence, % of fluorescent control [6] 0.193% [at 18.6 µM] | fluorescence, % of fluorescein control [7] -0.0478% [at 18.6 µM] | fluorescence, % of fluorescent control [8] 0.0997% [at 18.6 µM] | Potency [9] | Potency [10]

CN(C)c1ccc(N=Nc2ccccc2C(=O)O)cc1
inactive: Potency [1] | Potency [2] | Potency [3] | Potency [4] | Potency [5] | Potency [6] | Potency [7] | Potency [9]

Oc1ccc(-c2ccccc2)c(Cl)c1
inactive: Potency [1] | Potency [2] | Potency [3] | Potency [4] | Potency [5] | Potency [6] | Potency [7] | Potency [8] | Potency [9] | Potency [10]

CNC(=S)NN
inactive: Potency [1] | Potency [2] | Potency [3] | Potency [4] | Potency [5] | Potency [6] | Potency [7] | Potency [8] | Potency [9] | Potency [10]

C/C=C/C=N/NC(=O)c1ccncc1
inactive: Potency [1] | Potency [2] | Potency [3] | Potency [4] | Potency [5] | Potency [6] | Potency [7] | Potency [8] | Potency [9] | Potency [10]

CSc1c(Cl)c(Cl)c(Cl)c(Cl)c1Cl
inactive: Potency [1] | Potency [2] | Potency [3] | Potency [4] | Potency [5] | Potency [6] | Potency [7] | Potency [8] | Potency [9] | Potency [10]

CC(C)c1cccc(C(C)C)c1N1C(=O)c2ccc(O)cc2C1=O
inactive: Potency [1] | Potency [3] | Potency [4] | Potency [5] | Potency [7]
active: Potency [2] 35.5 µM | Potency [6] 39.8 µM [fluorescent] | Potency [8] 35.5 µM [fluorescent] | Potency [10] 38.9 µM

COc1cc(C(C)C)c2c(c1)S(=O)(=O)N(COc1cc(=O)n3cccc(OCCN4CCCCC4)c3n1)C2=O
active: Potency [10] 10.4 µM
inactive: fluorescence, % of fluorescein [1] -0.188% [at 18.6 µM] | fluorescence, % of fluorescent control [2] -0.0582% [at 18.6 µM] | activity change [3] -0.182% [at 18.6 µM, stronger effect = higher value] | fluorescence, % of fluorescent control [4] 0.355% [at 18.6 µM] | fluorescence, % of Rose Bengal [5] -0.164% [at 18.6 µM] | fluorescence, % of fluorescent control [6] -0.155% [at 18.6 µM] | fluorescence, % of fluorescein control [7] -0.0973% [at 18.6 µM] | fluorescence, % of fluorescent control [8] 0.0401% [at 18.6 µM]

O=C1OC(OC(=O)c2cccnc2Nc2cccc(C(F)(F)F)c2)c2ccccc21 (stereo unspecified)
inactive: Potency [1] | Potency [2] | Potency [3] | Potency [4] | Potency [5] | Potency [6] | Potency [7] | Potency [8] | Potency [9] | Potency [10]

CCN(CC)CCNc1ccc(CO)c2sc3ccccc3c(=O)c12
inactive: Potency [1] | Potency [2] | Potency [3] | Potency [4] | Potency [5] | Potency [6] | Potency [7]
active: Potency [9] 19 µM

O=C(O)CC(=O)O
inactive: Potency [1] | Potency [2] | Potency [3] | Potency [4] | Potency [5] | Potency [6] | Potency [7] | Potency [9]
